# Bioassay records deposited in PubChem by National Center for Advancing Translational Sciences (NCATS).
# KCNH2 3.1 inh: KCNH2 3.1 (human) potassium channel inhibition; U2OS KCNH2 3.1, thallium flux FluxOr; stronger effect = lower value; 340,000 compounds, 0.95% hits; activity change, % (tested at about 1.8 µM); AID 720553;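 active = maximum activity change below -70%; inconclusive = maximum activity change from -70% to -50%; inactive = maximum activity change above -50%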;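 note: thallium influx rate constant from kinetic fluorescence after stimulation buffer; % is set by controls: 0 for no effect and ±100 for the full control effect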
#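 Virally transduced U2OS (3.1 isoform, 4 h infection in dark at RT) → overnight 37 C → FluxOr + Red40 in HBSS/HEPES, 45 min → stimulation buffer, 2 min kinetic read → rate constant vs DMSO controls.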
# Tb PFK block: inhibitors of T. brucei phosphofructokinase; T. brucei PFK, ADP-Glo luminescence; AID 485367; Potency, µM (titrated, usually from 57.5 µM), without a hit: at the highest dose activity, negative = inhibition, most hits filed as inhibitors; O15648; 330,000 compounds, 0.17% hits; active = well fitted inhibition curve with a large enough effect; inconclusive = small, poorly fitted or top-dose-only effect, or effect the other way;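 note: potency is the fitted concentration of half-maximal effect; 0% = uninhibited 1x PFK enzyme wells and -100% = no-enzyme wells; nearly all actives have a fitted effect of over 60% in size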
#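 In TEA buffer at pH 8.0 with 5 mM MgCl2, enzyme (1.25 nM) converted F6P (0.5 mM) and ATP (0.1 mM) for 45 min at room temperature. ADP product was read by luciferase luminescence.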
# PTAP TSG101 blk: blocks PTAP/TSG101 interaction to inhibit HIV-1 budding. Potency, µM (highest dose often 115 µM), for the others: top-dose activity change, negative = inhibition, most hits filed as inhibitors. 340,000 tested, under 10 active. Fluorescence polarization, FITC-PTAP peptide / Tsg101 binding. Q99816; active = well fitted inhibition curve with a large enough effect in the main read-out, with a control signal flat, not every such curve was filed as active; inconclusive = small, poorly fitted or top-dose-only effect, or effect the other way, or a change in a side signal; inactive = no such curve, though single readings can be large or run the other way; note: potency is the fitted concentration of half-maximal effect; % of control where 0% means no effect
#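 Fluorescence polarization binding of Tsg101 binding domain (10 uM final) to FITC-labeled PTAP peptide (50 nM final) in HEPES pH 7.5 buffer with NaCl, Tween 20, EDTA, TCEP. Compounds added before peptide; binding 20 min at RT.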
# hERG WT inh: KCNH2 (human, wildtype) channel inhibition | Q12809 | U2OS, BacMam KCNH2, thallium flux FluxOr; stronger effect = lower value | activity change, % at 1.84 µM | 340,000 compounds, 0.37% hits;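 active = maximum activity change below -70%; inconclusive = maximum activity change between -70% and -50%; inactive = maximum activity change above -50%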; note: % is set by controls: 0 for no effect and ±100 for the full control effect
#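 U2OS cells transduced with wild-type KCNH2 virus are loaded with FluxOr dye for 45 min, and thallium flux is measured in kinetic reads before and after stimulation buffer. Rate constants are normalized to DMSO controls.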
# * marks the source's active call; other numbers are inactive results; ? = inconclusive; · = not tested or not shown; [ ] = remark or other dose. The list is not random: actives were taken first. Their share in the collection is about 1.2%.
SMILES,KCNH2 3.1 inh,Tb PFK block,PTAP TSG101 blk,hERG WT inh
Cc1ccc(Cl)c(OCCCN(C)Cc2ccccc2)c1,-10,6%,0%,-70*
O=C(NCc1ccc(Cl)cc1)[C@@H]1CCCN1S(=O)(=O)c1ccc(Cl)cc1,3,2%,1%,5
O=C(COC(=O)c1cccnc1Cl)c1ccc2c(c1)OCCO2,-22,-2%,1%,-15
Cc1c(C(=O)N2CCN(c3ncccn3)CC2)oc2ccc(Cl)cc12,-10,-10%,-2%,0
Cc1nonc1C1CCCN1C(=O)c1cc(COc2ccc(F)cc2Cl)on1 (stereo not drawn),-1,-7%,1%,18
O=c1[nH]nc(-c2ccccc2)c2ccccc12,-113*,2%,-5%,-11
OC1(c2ccc(Cl)cc2)CCN(Cc2cn[nH]c2-c2ccccc2)CC1,-87*,6%,-2%,?
COc1cccc(COC(=O)c2nn(-c3ccccc3)nc2N)c1,·,1%,0%,-184*
COc1ccc(S(=O)(=O)N2CCOCC2)cc1NC(=O)CSc1nnnn1C1CC1,1,0%,-4%,0
O=C(Oc1ccc(Oc2ccccc2)cc1)N1CCC(O)CC1,10,-1%,1%,-1
Cn1cc(Br)c(NC(=O)/C=C/C(=O)O)n1,-122*,-19%,-2%,-6
CCOC(=O)CSc1nc2ccccc2c(=O)n1Cc1ccco1,0,-4%,-4%,3
CCn1cc(C(=O)O)c(=O)c2cnc(N3CCN(C(=S)NC(=O)c4ccc(OC)cc4)CC3)nc21,-3,0%,0%,-1
O=C(Nc1ccnn1C1CCN(C/C=C/c2ccccc2)CC1)c1ccccc1,-91*,2%,-2%,-91*
O=C(c1ccc(Br)o1)N1CCN(c2ccc3nnc(-c4ccccc4)n3n2)CC1,6,-1%,-4%,-1
O=C(Nc1cccc(S(=O)(=O)N2CCCCCC2)c1)c1ccc2c(c1)OCO2,-84*,0%,0%,-24
Cc1ccc(S(=O)(=O)N2CCN(c3ccnc4cc(Cl)ccc34)CC2)cc1,-102*,5%,-6%,-36
CCCCN(CC)CCNC(=O)c1cn(-c2ccc(Cl)cc2)c(=O)c2ccccc12,-78*,3%,3%,?
O=C1c2cccc3cccc(c23)C(=O)N1CCO,-21,·,·,1
CCN1CCN(c2ccc(S(=O)(=O)N3CCCCC3)cc2NC(=O)c2cccc(OC(F)F)c2)CC1,-118*,-1%,-4%,-84*
Cc1ccc(NC(=O)N2CCCc3ccccc32)cc1C,2,0%,-6%,1
CSc1ccc(CN(C)CC(=O)Nc2ccc(C)cc2Br)cc1,-153*,0%,-2%,-148*
CC(C)CN1CCC(=O)N([C@H](CSc2ccccc2)Cc2ccccc2)CC1,-101*,-5%,1%,-1
CCCCNc1c(-c2ccc(SC(C)CC)cc2)nc2ccccn12 (stereo not drawn),?,0%,?,-16
CCC1CCC(N2CCN(c3ccc([N+](=O)[O-])cc3)CC2)CC1 (stereo not drawn),-101*,-9%,-2%,-124*
SMILES,KCNH2 3.1 inh,Tb PFK block,PTAP TSG101 blk,hERG WT inh
O=C(N/N=C\c1ccc(COc2ccc([N+](=O)[O-])cc2)o1)c1ccc(Cl)cc1,-77*,-2%,-6%,?
CCCn1c(S(=O)(=O)O)nc2ccccc21,14,1%,-6%,-18
COc1ccc(NC(=S)Nc2ccc3snnc3c2)cc1,-83*,-1%,-2%,4
COc1ccc(/C=N/NC(=O)c2ccc(Br)cc2)cc1CN1CCOCC1,-85*,0%,-4%,17
CCC(=O)N(CCC(Cc1ccccc1)c1ccc2c(c1)OCO2)Cc1ccccc1F (stereo not drawn),-79*,-4%,1%,2
CC(C)Sc1nc2c(c(=O)[nH]c(=O)n2C)n1Cc1ccc(Cl)cc1,5,-6%,0%,12
COc1ccccc1N1CCN(Cc2nc(N)nc(Nc3ccccc3)n2)CC1,?,-1%,0%,46
CCOC(=O)C1(CCc2ccccc2)CCN(Cc2ccc(O)cc2)CC1,-116*,1%,1%,-113*
CCOCCCNC(=O)c1cc2c(s1)-c1ccccc1SC2,3,-5%,0%,0
CCCCCCN1CCN(C2CN(Cc3ccc([N+](=O)[O-])cc3)S(=O)(=O)C2)CC1 (stereo not drawn),-112*,·,·,-96*
O=C(O)CCC(=O)N1CCc2c([nH]c3ccccc23)C1C(F)(F)F (stereo not drawn),-85*,-1%,-7%,-2
CCN(CC(=O)NC1CC1)S(=O)(=O)c1ccccc1,2,-10%,-5%,-4
COc1cc(NC(=O)c2ccccc2F)ccc1NC(=O)c1cc2ccccc2o1,-71*,-1%,-2%,0
CCCCN(CCCC)CCCNC(=O)C12CN(Cc3ccccc3)CC1C(c1cccc([N+](=O)[O-])c1)=NO2 (stereo not drawn),-87*,-2%,-11%,-76*
O=C1CC2(CCN1)CCN(Cc1ccccc1)CC2,·,·,0%,19
C(#Cc1ccccc1)C[N+]1(CC#Cc2cccc3ccccc23)CCCC1,-80*,-2%,-2%,-15
CCOC(CNc1ncnc2sc(-c3ccccc3)cc12)OCC,10,-1%,1%,-4
Cc1cc(S(=O)(=O)N2CCC(NC(=O)C34CC5CC(CC(C5)C3)C4)CC2)ccc1-n1cnnn1,-89*,0%,-7%,11
N#CCC(=O)N/N=C/c1ccc(Cl)cc1,-73*,-6%,-6%,5
CCn1cnc2c1c(=O)n(CC(=O)O)c(=O)n2Cc1ccccc1,-27,-19%,-8%,-2
CC1CCCCN1S(=O)(=O)c1ccc(N(C(=O)c2cnccn2)C(C(=O)NC2CCCC2)c2cccs2)cc1 (stereo not drawn),2,-1%,-7%,13
CCOC(=O)c1c(C)[nH]c(C(=O)N/N=C\c2ccccc2O)c1C,-7,-1%,-3%,24
O=C(c1ccc2c(c1)CCC2)N1CCN(Cc2ccccc2)CC1,-1,·,·,11
